NPSR antagonist: neuropeptide S receptor (human) antagonism, cAMP | AID 1461 | Q6W5P4 | 220,000 compounds, 1% hits | Potency, µM (titrated, usually from 38.3 µM), actives largely listed as inhibitors | CHO-NPSR cells, cAMP TR-FRET, antagonist mode; further: nearly all actives have a fitted effect of over 50% in size
HttQ103 aggreg: mutant huntingtin aggregation inhibition. Potency, µM (top dose mostly 46.1 µM), actives largely listed as inhibitors. 220,000 compounds, 1.1% hits. PC12 HttQ103-GFP aggregates, Acumen cytometry, 40 h; further: nearly all actives have a fitted effect of over 60% in size
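PC12 cells stably carrying ecdysone-inducible HTT exon 1 Q103–GFP were induced with tebufenozide (100 nM final) and treated with library compounds in titration. GFP aggregates in lysates were counted by laser scanning cytometry.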
A-T KAP1 phos: potential ataxia-telangiectasia treatment; Potency, µM (series often up to 57.5 µM), usual class: activators; F2112 A-T fibroblasts, KAP-1 phosphorylation AlphaLISA; neocarzinostatin DNA damage 30 min before lysis; AID 485349; 320,000 compounds, 0.19% hits; further: nearly all actives have a fitted effect of over 45% in size
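hTERT-immortalized A-T patient fibroblasts (F2112), 500 cells/well in OPTI-MEM, 1% FBS, got compounds for 60 min, then NCS for 30 min at 37C. Lysates were then assayed for phospho-KAP-1 by AlphaLISA (anti-pKAP1 donor, anti-KAP1 acceptor beads), 6 hr at 25C.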
HTT ATP protect: cytoprotection in Huntington HTT-Q103 PC12 cell model. PC12 HTT-Q103 induced, cytoprotection, ATP luminescence, 40 h. Potency, µM (top dose mostly 56.4 µM), usual class: activators. 230,000 compounds, 0.14% hits. AID 1471; further: nearly all actives have a fitted effect of over 45% in size
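Compounds added alongside 100 nM tebufenozide, which induces toxic Q103 huntingtin exon 1-GFP in stable PC12 cells; surviving cells quantified by luminescent ATP measurement. Medium: phenol red-free DMEM, 5% equine and 5% calf serum.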
mIDH1 inhibitor: inhibitors of human mutant IDH1 R132H | O75874 | IDH1-R132H enzyme, NADPH consumption, diaphorase/resazurin fluorescence | Potency, µM (highest dose often 76.6 µM), usual class: inhibitors | 390,000 compounds, 0.093% hits; further: nearly all actives have a fitted effect of over 65% in size
Target sequence (O75874 whole entry R132H, stated change not applied): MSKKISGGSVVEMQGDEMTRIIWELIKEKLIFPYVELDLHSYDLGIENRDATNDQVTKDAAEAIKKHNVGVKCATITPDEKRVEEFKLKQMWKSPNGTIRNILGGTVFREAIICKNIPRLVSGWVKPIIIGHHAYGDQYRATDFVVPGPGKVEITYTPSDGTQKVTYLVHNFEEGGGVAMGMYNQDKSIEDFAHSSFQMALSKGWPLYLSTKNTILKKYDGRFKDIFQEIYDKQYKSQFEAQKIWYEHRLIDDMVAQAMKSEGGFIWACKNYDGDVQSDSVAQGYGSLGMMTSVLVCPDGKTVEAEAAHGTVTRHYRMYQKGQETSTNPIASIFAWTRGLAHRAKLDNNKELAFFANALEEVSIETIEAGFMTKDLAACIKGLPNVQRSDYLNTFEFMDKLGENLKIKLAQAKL
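IDH1-R132H (0.5 ug/mL) preincubated 30 min with compound, then NADPH (0.016 mM) and alpha-KG (2 mM) added; 80 min at RT, pH 7.5. Remaining NADPH coupled via diaphorase/resazurin to fluorescence (540/590 nm); concentration-response curves normalized to no-enzyme control.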
Resorufin autofl: autofluorescence interference, mutant IDH1 hit counter-screen. Resorufin detection reagent fluorescence interference, cell-free. 750 tested, under 10 active. shares compounds with mIDH1 inhibitor. inhibition of signal, % at 51.2 µM
IDH1 WT: wild-type IDH1 (human) inhibition counterscreen; shares compounds with mIDH1 inhibitor; WT IDH1 enzyme, NADPH diaphorase/resazurin fluorescence; Potency, µM (doses to about 115 µM), usual class: inhibitors; 750 compounds, 9% hits; further: nearly all actives have a fitted effect of over 55% in size
Target sequence (O75874 whole entry, looked up): as the sequence (O75874 whole entry R132H, stated change not applied) above, with H132R counted along it
IDH1 R132H conf: inhibits human mutant IDH1 enzyme in cherrypick confirmation | Potency, µM (doses to about 76.6 µM), hits mostly inhibitors | IDH1 R132H enzyme, NADPH diaphorase/resazurin fluorescence | 750 compounds, 83% hits | shares compounds with mIDH1 inhibitor | AID 624002; further: nearly all actives have a fitted effect of over 50% in size
Hits are given with their value; i = inactive; ? = inconclusive; nt = no result shown; [ ] = dose if it differs, or a comment. An excerpt weighted towards active compounds, which were near 1.1% of everything screened. The call rests on the fitted dose curve; in most records, active means well fitted curve in the direction sought with a large enough effect; inconclusive means small, poorly fitted or top-dose-only effect, or another doubt; inactive means no such curve, though single readings can be large; an effect the other way counts as inactive or inconclusive.

SMILES	NPSR antagonist	HttQ103 aggreg	A-T KAP1 phos	HTT ATP protect	mIDH1 inhibitor	others
O=C(CCl)Nc1cc(SCC(O)CO)cc([N+](=O)[O-])c1 (configuration not stated)	i	2.8µM	i	i[10 µM]	i
Cc1ccc(N(C(=O)C(F)(F)F)C(C(=O)NC2CCCCC2)c2cccs2)cc1 (configuration not stated)	i	i	i	i	?	Resorufin autofl=i;IDH1 WT=i;IDH1 R132H conf=11µM
Cc1cc(C)cc(N(C(=O)CCC(=O)Nc2cc(C)on2)C(C(=O)NC2CCCC2)c2ccco2)c1 (configuration not stated)	i	nt	i	nt	?	Resorufin autofl=i;IDH1 WT=i;IDH1 R132H conf=25µM
COc1cc(-c2noc(-c3ccc(NCc4cccnc4)c([N+](=O)[O-])c3)n2)cc(OC)c1OC	nt	nt	nt	nt	i
Cc1ccc(Cl)cc1N1CCN(C(=O)CCS(=O)(=O)c2ccc3c(c2)oc(=O)n3C)CC1	nt	nt	nt	nt	i
O=C(c1ccncc1)N1N=C(c2ccc(Br)cc2)CC1c1ccccc1O (configuration not stated)	nt	nt	i	nt	35µM	Resorufin autofl=i;IDH1 WT=i;IDH1 R132H conf=16µM
O=C(c1ccccc1)N1N=C(c2ccccc2)CC1c1ccccc1O (configuration not stated)	?	i[9.22 µM]	i	i	i
O=S(=O)(c1ccc2ccccc2c1)N1CCN(S(=O)(=O)c2ccc3ccccc3c2)CC1	nt	nt	nt	i[10 µM]	nt
CC(C)c1ccc(NC2CCCN(C(=O)c3ccc(N4CCOCC4)cc3)C2)cc1 (configuration not stated)	nt	nt	i	nt	45µM	Resorufin autofl=i;IDH1 WT=i;IDH1 R132H conf=20µM
CCc1nc(SCC(=O)N2CC(=O)Nc3ccccc32)c2c(C)c(C)sc2n1	i	i	i	i	?	Resorufin autofl=i;IDH1 WT=i;IDH1 R132H conf=32µM
COc1ccccc1-c1ccc(SCc2ccc([N+](=O)[O-])cc2)nn1	?	i	i	i	i
Cn1c2ccccc2c(=O)c2c(=O)n(C3CCCCCC3)c(C3CCCCC3)nc21	i	i	i	i[10 µM]	9.27µM	Resorufin autofl=i;IDH1 WT=14.1µM;IDH1 R132H conf=2.82µM
Cc1ccccc1CS(=O)(=O)c1nnc([C@H](CC(C)C)NC(=O)OC(C)(C)C)o1	10µM	?	i	i[0.074 µM]	i
Cc1ccc(S(=O)c2snnc2C)cc1 (configuration not stated)	nt	nt	i	nt	i
Cc1ccc2cccc(OC(=O)/C=C\c3ccccc3)c2n1	i	i[9.22 µM]	i	3.2µM	i
Cc1nnc2n(-c3ccccc3)c(=O)c3c4c(sc3n12)COC(C(C)C)C4 (configuration not stated)	i	i	i	i	i
Cc1cc(C)cc(N(C(=O)c2ccco2)C(C(=O)NC2CCCC2)c2ccncc2)c1 (configuration not stated)	nt	nt	i	nt	?	Resorufin autofl=i;IDH1 WT=i;IDH1 R132H conf=45µM
COc1cc2cnc(-c3ccccc3)c(-c3ccc(C#N)cc3)c2cc1OC	nt	nt	i	nt	32µM	Resorufin autofl=i;IDH1 WT=?;IDH1 R132H conf=8.9µM
N=c1c(S(=O)(=O)c2ccccc2)cc2c(=O)n3ccccc3nc2n1C1CCCC1	nt	nt	i	nt	18µM	Resorufin autofl=i;IDH1 WT=i;IDH1 R132H conf=7.1µM
COc1ccccc1N(C(=O)c1snc(C(N)=O)c1N)C(C(=O)NC1CCCC1)c1ccco1 (configuration not stated)	i	i	i	i[10 µM]	i
Cc1ccc(C2=Nc3ccc(Br)cc3C(c3ccncc3)=NN2)cc1	i	i[9.22 µM]	i	i[10 µM]	15µM	Resorufin autofl=i;IDH1 WT=i;IDH1 R132H conf=22µM
CN(C)c1ccc(C=Nc2ccc(N(C)C)cc2)cc1	?	i	i	i[10 µM]	i
CCC(C)(C)NC(=O)C1CCN(S(=O)(=O)c2c(C)noc2/C=C/c2ccc(C)cc2)CC1	nt	nt	nt	nt	i
Cc1ccc(N(C(=O)CCC(=O)Nc2cc(C)on2)C(C(=O)NC2CCCC2)c2cccs2)cc1 (configuration not stated)	i	i	i	i	i
Cc1ccc2c(c1)C(c1ccncc1)=NNC(c1ccc(F)cc1)=N2	i	i	i	i[10 µM]	i
Cc1cc(NC(=O)CCC(=O)N(c2ccccc2C)C(C(=O)NC2CCCC2)c2ccccc2)no1 (configuration not stated)	nt	nt	i	nt	?	Resorufin autofl=i;IDH1 WT=i;IDH1 R132H conf=25µM
